Laboratory results taken from PubChem BioAssay (NCI).
About 83,000 compounds went through this panel and 20% of them were active in at least one assay; those are over-represented in the sample as a whole.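 Assay: single dose, 48 h. Readout: percent growth (0 = no net growth; negative = cell death). Active: <10.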 Values without a mark were called inactive. Active and inactive are the calls of the source.

Tests used:
Assay in all cases: NCI-60 one-dose screen, 48 h (100 = growth as untreated, 0 = no growth, -100 = all killed)
Conditions in all cases: 10 µM
[1] = system: HCT-15 colon
[2] = system: HT29 colon
[3] = system: SNB-75 CNS
[4] = system: SNB-19 CNS
[5] = system: U251 CNS
[6] = system: PC-3 prostate
[7] = system: SK-MEL-5 melanoma
[8] = system: UACC-62 melanoma
[9] = system: LOX IMVI melanoma
[10] = system: SK-MEL-28 melanoma

| SMILES | growth [1] | growth [2] | growth [3] | growth [4] | growth [5] | growth [6] | growth [7] | growth [8] | growth [9] | growth [10] |
| --- | --- | --- | --- | --- | --- | --- | --- | --- | --- | --- |
| Cc1ccc(C2NC(=S)N3C(c4ccc(C)cc4)NC(=S)N23)cc1 (stereo not given) | 29.5% | 17.8% | 127% | 44.5% | 28.3% | 34.4% | 17.1% | 34.6% | 51.4% | 58.7% |
| O=[N+]([O-])c1cccc(/C=N/NC(=S)NC23CC4CC(CC(C4)C2)C3)c1 | 96% | 88.7% | 17.9% | 80.6% | 68.1% | 75.9% | 85.7% | 84.3% | 76.4% | 85.4% |
| Brc1ccc2c(c1)-c1ccccc1C1=NCCN12 | 1.51% (active) | -14.9% (active) | 8.5% (active) | 16.2% | -10.7% (active) | 2.13% (active) | -77.2% (active) | -13.4% (active) | -69.4% (active) | 0.722% (active) |
| CCN(CC)CCN1c2nc3ccccc3cc2Sc2cc3ccccc3nc21 | 3.28% (active) | -92.3% (active) | -7.91% (active) | 36.4% | 5.23% (active) | -13.8% (active) | -68.1% (active) | -0.283% (active) | -100% (active) | -50.4% (active) |
| O=C1Cc2cc(CCN3CCN(c4nsc5ccccc45)CC3)c(Cl)cc2N1 | 85.1% | 90.1% | 78.8% | 94.1% | 94.7% | 72.3% | 92% | 84.8% | 96.8% | 90.3% |
| CNS(=O)(=O)Oc1ccc(-c2ccc3occc3c2)cc1 | 92.8% | 99.1% | 106% | 101% | 94.1% | 90.6% | 101% | 87.3% | 96.4% | 94.4% |
| S=C1N(c2ccccc2)CN(C2CCCCC2)CN1c1ccccc1 | 95.3% | 99.5% | 90.1% | 95.3% | 98.5% | 84% | 97.9% | 97.7% | 95.6% | 104% |
| O=C(N/N=C/c1ccc([N+](=O)[O-])cc1)c1ccccc1Nc1cccc(C(F)(F)F)c1 | 98.6% | 69.8% | 87.1% | 105% | 89.2% | 91% | 83.1% | 90.8% | 98.1% | 91.7% |
| COc1ccccc1N1CCCSC1=Nc1ccccc1 | 115% | 150% | 232% | 92.9% | 105% | 92.9% | 96.6% | 99.9% | 92.5% | 95.9% |
| CC(C)(C)OC(=O)N1CCc2c(sc3ncnc(N/N=C/c4cccc5ccccc45)c23)C1 | 6.88% (active) | 26.2% | -3.28% (active) | 26.3% | 33.7% | 25.9% | -57.2% (active) | 0.0448% (active) | 13.1% | 32.9% |
| COc1cc(OC)c2c(=O)c(O)c(-c3ccccc3)oc2c1 | 51.7% | 99.6% | 76% | 62.4% | 47.1% | 67.1% | 72.4% | 72.1% | 59.1% | 95.8% |
| COc1ccc2c(c1)C(=O)/C(=C/c1cccc(OCC(=O)c3ccc([N+](=O)[O-])cc3)c1)CO2 | -37.6% (active) | 6.81% (active) | 55.5% | 90.1% | 22.4% | 22.5% | 15.8% | 46.7% | -100% (active) | 43.9% |
| COc1cc(CNC(=O)C2CSC3(C)c4ccccc4C(=O)N23)cc(OC)c1OC (stereo not given) | 106% | 82.6% | 97.5% | 93% | 82.7% | 90% | 102% | 92.5% | 105% | 103% |
| CC(C)CCN(CCC(C)C)CC(=O)Nc1ccc(S(=O)(=O)c2ccc(NC(=O)CN(CCC(C)C)CCC(C)C)cc2)cc1 | 10.4% | 10.3% | 79.3% | 52.6% | 10.5% | 39.7% | 47% | 29.7% | -78.4% (active) | 72.6% |
| CCN1CC(CCN2CCOCC2)C(C(c2ccccc2)c2ccccc2)C1=O (stereo not given) | 94.1% | 102% | 102% | 102% | 101% | 82.7% | 100% | 94.8% | 97.2% | 116% |
| Cc1nc2n(c(=O)c1CCN1CCC(c3noc4cc(F)ccc34)CC1)CCC[C@@H]2O | 93.8% | 95.2% | 87.1% | 102% | 93.7% | 91.3% | 100% | 98.2% | 97.4% | 97.9% |
| COc1cc(/C=C2\CCCC3C2=Nc2ccccc2NC3c2cc(OC)c(OC)c(OC)c2)cc(OC)c1OC (stereo not given) | 6.11% (active) | -3.94% (active) | 54.5% | 64.4% | -11.4% (active) | 38.2% | -52% (active) | -32.6% (active) | -62% (active) | 29.4% |
| Nc1ccn(Cc2nnc(CCC(=O)c3nc4ccccc4[nH]3)o2)c(=O)n1 | 89.2% | 89.5% | 67.5% | 91% | 85.6% | 77% | 68.9% | 66.2% | 53.9% | 104% |
| CC(=O)OC/C=C(/C)C[P+](c1ccccc1)(c1ccccc1)c1ccccc1 | 73.3% | 59.8% | 76.8% | 47% | 35.8% | 41.3% | 43.1% | 47.6% | 55.2% | 69% |
| O=C1/C(=C/c2ccc([N+](=O)[O-])s2)Oc2cc(Cl)ccc21 | 0.579% (active) | -4.42% (active) | 58.8% | 2.32% (active) | -58% (active) | -73% (active) | 17.6% | -37.7% (active) | -78.4% (active) | -29.2% (active) |
| COc1cc(C(=O)N2CCN(c3cc4c(cc3F)c(=O)c(C(=O)NO)cn4C3CC3)CC2)cc(OC)c1OC | 106% | 105% | 96.3% | 100% | 98.1% | 93.6% | 101% | 95% | 94.1% | 108% |
| O=C(CSc1nnc(-c2ccc(Cl)cc2)o1)Nc1ccc(C(=O)/C=C/c2ccc(Cl)cc2)cc1 | 107% | 99% | 98.1% | 94.6% | 104% | 92.8% | 94.1% | 87.6% | 98% | 110% |
| CC1OC2CC(=O)OC2C2=C1C(=O)c1c(O)c3c(c(O)c1C2=O)C1CC(O)C3(O)C(C)O1 (stereo not given) | -15.8% (active) | -15.9% (active) | -28.9% (active) | 4.68% (active) | -23.4% (active) | 7.91% (active) | -96.1% (active) | -76.5% (active) | -65.9% (active) | -51.5% (active) |
| O=C(Cn1cc(CO)nn1)Nc1nc2ccccc2s1 | 105% | 99.5% | 92.4% | 96.9% | 102% | 96.3% | 102% | 97% | 95.1% | 106% |
| O=C(N/N=C/c1ccc(Cl)cc1)c1ccc(Cc2n[nH]c(=O)c3cccnc23)cc1 | 97.1% | 99.3% | 84.5% | 89% | 103% | 95.4% | 100% | 94.2% | 100% | 104% |
